PubChem BioAssay (Tox21)
Results filed as inconclusive are left out. Active and inactive are the calls of the source. Unless noted, calls follow the shape of the full dose curve.

Legend:
[1] = Nuclear factor erythroid 2-related factor 2/antioxidant responsive element (Nrf2/ARE) small molecule agonists: qHTS cell viability counter screen in human keratinocytes (AID 1919968; active = well fitted curve in the direction sought with a large enough effect in the repeat runs; an effect the other way counts as inactive or inconclusive; also: nearly all actives have a fitted effect of over 55% in size; also: potency is read from the fitted curve at half-maximal effect)
Procedure, shortened: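 Cytotoxicity was multiplexed with the Nrf2/ARE luciferase assay in the same wells. Stably transfected HaCaT keratinocytes were treated with test compounds for 23 h at 37 C. Cell viability was then measured by CellTiter-Fluor fluorescence.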

[2] = biological target: Gonadotropin-releasing hormone receptor (Homo sapiens) (UniProt P30968); experiment: Human gonadotropin-releasing hormone receptor (GnRHR) small molecule agonists, calcium flux assay in GnRHR-HEK293 cells (AID 1920063); also: nearly all actives have a fitted effect of over 35% in size
Gonadotropin-releasing hormone receptor (Homo sapiens), sequence (P30968 whole entry, looked up): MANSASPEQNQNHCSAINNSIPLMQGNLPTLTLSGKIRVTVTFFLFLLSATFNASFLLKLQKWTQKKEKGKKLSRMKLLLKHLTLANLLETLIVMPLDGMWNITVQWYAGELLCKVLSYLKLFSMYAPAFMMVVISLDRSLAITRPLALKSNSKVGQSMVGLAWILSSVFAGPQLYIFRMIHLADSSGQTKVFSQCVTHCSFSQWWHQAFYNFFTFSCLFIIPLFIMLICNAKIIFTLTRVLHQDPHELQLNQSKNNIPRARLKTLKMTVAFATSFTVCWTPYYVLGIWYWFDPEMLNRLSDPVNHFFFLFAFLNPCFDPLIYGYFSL
Procedure, shortened: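 Agonist activity was measured as intracellular calcium flux in HEK293 cells engineered to stably express human GnRHR. After dye loading for 1 hour at 37 C, compounds in DMSO were added and fluorescence was followed for 3 minutes.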

[3] = biological target: KiSS-1 receptor (Homo sapiens) (UniProt Q969F8); experiment: Human kisspeptin (KISS1R) small molecule agonists, calcium flux assay in KISS1R-HEK293 cells (AID 1920064; active = well fitted curve in the direction sought with a large enough effect in the repeat runs; an effect the other way counts as inactive or inconclusive)
KiSS-1 receptor (Homo sapiens), sequence (Q969F8 whole entry, looked up): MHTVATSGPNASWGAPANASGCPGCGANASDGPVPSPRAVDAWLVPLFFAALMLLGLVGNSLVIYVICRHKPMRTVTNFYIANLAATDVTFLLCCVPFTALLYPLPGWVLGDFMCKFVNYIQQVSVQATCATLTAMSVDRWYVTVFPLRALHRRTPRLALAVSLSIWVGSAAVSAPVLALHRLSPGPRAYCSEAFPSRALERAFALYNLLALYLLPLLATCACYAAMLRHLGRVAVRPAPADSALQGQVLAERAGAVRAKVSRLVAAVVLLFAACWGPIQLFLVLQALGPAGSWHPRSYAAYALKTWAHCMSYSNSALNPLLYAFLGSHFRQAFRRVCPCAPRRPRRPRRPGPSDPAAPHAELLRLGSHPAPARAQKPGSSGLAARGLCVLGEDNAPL
Procedure, shortened: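 Agonist activity is monitored as intracellular calcium rise in engineered HEK293 cells carrying human KISS1R. Cells are dye-loaded for 1 h at 37 C before compound addition, and fluorescence is recorded for 3 min.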

[4] = G protein-coupled receptor (GPCR) small molecule agonists, calcium flux assay: HEK293 wild type cell line counter screen (AID 1920065)
Procedure, shortened: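 Seed cells, incubate 18 h (37 C, 5% CO2); add calcium dye, 1 h at 37 C; pin-transfer compounds, ATP control or DMSO; read fluorescence 480/540 nm each second for 3 min.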

[5] = p53 small molecule agonists, cell-based qHTS assay with human liver microsomes (AID 1963577);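 also: p53 response element beta-lactamase reporter cells with liver microsomes plus NADPH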
Procedure, shortened: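 Reporter activation was measured by LiveBLAzer fluorescence intensity in p53RE-bla cells, which had been exposed to compounds for 16 h at 37 C alongside 0.5 mg/mL human liver microsomes and 0.5 mg/mL NADPH (final concentrations).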

[6] = p53 small molecule agonists, cell-based qHTS assay with rat liver microsomes (AID 1963578)
Procedure, shortened: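 Compound in DMSO added to p53RE-bla cells 5 h post-plating; rat microsomes/NADPH 0.5 mg/mL final; 16 h, 37 C; LiveBLAzer 2 h RT.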

[7] = p53 small molecule agonists, cell-based qHTS assay with human liver microsomes: qHTS cell viability counter screen (AID 1963579); also: nearly all actives have a fitted effect of over 45% in size
Procedure, shortened: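 HLM-supplemented (0.5 mg/mL final) and NADPH-supplemented (0.5 mg/mL final) p53RE-bla cultures, 4,000 cells per well, were dosed with compounds in DMSO for 16 h at 37 C; luminescent ATP detection (CellTiter-Glo, 30 min, room temperature) quantified surviving cells.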

[8] = p53 small molecule agonists, cell-based qHTS assay with rat liver microsomes: qHTS cell viability counter screen (AID 1963580); also: nearly all actives have a fitted effect of over 45% in size; also: potency is read from the fitted curve at half-maximal effect
Procedure, shortened: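 Counter screen for cytotoxicity under metabolic activation: rat liver microsomes and NADPH, 0.5 mg/mL final each, added with compounds to p53RE-bla HCT-116 cells; 16 h at 37 C, then ATP luminescence read.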

[9] = p53 small molecule agonists, cell-based qHTS assay: qHTS cell viability counter screen (AID 1963581); also: nearly all actives have a fitted effect of over 45% in size; also: potency is read from the fitted curve at half-maximal effect
Procedure, shortened: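 Viability was counter-screened in parallel with the p53 agonist reporter by measuring intracellular ATP luminescence in the same HCT-116 p53RE-bla wells after 16 h compound treatment at 37 C.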

[10] = biological target: 5-hydroxytryptamine receptor 2A (Homo sapiens) (UniProt P28223); experiment: 5-hydroxytryptamine receptor 2A (HTR2A) small molecule antagonists, cell-based qHTS assay (AID 1963586); also: nearly all actives have a fitted effect of over 45% in size
5-hydroxytryptamine receptor 2A (Homo sapiens), sequence (P28223 whole entry, looked up): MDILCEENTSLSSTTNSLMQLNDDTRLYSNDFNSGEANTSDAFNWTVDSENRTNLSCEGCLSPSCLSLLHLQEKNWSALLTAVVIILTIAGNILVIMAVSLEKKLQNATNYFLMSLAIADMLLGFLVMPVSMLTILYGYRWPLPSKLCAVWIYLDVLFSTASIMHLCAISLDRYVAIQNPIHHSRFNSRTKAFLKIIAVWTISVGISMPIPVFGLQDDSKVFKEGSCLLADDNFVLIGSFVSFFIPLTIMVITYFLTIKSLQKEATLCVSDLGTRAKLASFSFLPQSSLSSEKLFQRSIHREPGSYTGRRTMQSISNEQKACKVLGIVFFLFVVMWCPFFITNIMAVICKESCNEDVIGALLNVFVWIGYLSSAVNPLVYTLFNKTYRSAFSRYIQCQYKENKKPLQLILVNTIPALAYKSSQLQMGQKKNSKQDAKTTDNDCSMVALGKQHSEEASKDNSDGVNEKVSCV
Procedure, shortened: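 CHO cells stably expressing human HTR2A were plated for 18 h at 37 C, then loaded with calcium dye for 1 h. Compounds were preincubated 5 min at room temperature before DOI (4 nM solution) was added. Kinetic fluorescence was read for 3 min.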

[11] = biological target: 5-hydroxytryptamine receptor 2A (Homo sapiens) (UniProt P28223); experiment: 5-hydroxytryptamine receptor 2A (HTR2A) small molecule agonists, cell-based qHTS assay (AID 1963587); also: nearly all actives have a fitted effect of over 30% in size; also: potency is read from the fitted curve at half-maximal effect
Procedure, shortened: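 HTR2A-CHO cells, plated 18 h at 37 C/5% CO2, dye-loaded 1 h at 37 C; compounds in DMSO added by pin tool (agonist mode). Intracellular calcium flux read as kinetic fluorescence on FDSS over 2 min at 1 s intervals.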

[12] = biological target: Muscarinic acetylcholine receptor M1 (Homo sapiens) (UniProt P11229); experiment: Cholinergic receptor muscarinic 1 (CHRM1) small molecule antagonists, cell-based qHTS assay (AID 1963588); also: nearly all actives have a fitted effect of over 40% in size
Muscarinic acetylcholine receptor M1 (Homo sapiens), sequence (P11229 whole entry, looked up): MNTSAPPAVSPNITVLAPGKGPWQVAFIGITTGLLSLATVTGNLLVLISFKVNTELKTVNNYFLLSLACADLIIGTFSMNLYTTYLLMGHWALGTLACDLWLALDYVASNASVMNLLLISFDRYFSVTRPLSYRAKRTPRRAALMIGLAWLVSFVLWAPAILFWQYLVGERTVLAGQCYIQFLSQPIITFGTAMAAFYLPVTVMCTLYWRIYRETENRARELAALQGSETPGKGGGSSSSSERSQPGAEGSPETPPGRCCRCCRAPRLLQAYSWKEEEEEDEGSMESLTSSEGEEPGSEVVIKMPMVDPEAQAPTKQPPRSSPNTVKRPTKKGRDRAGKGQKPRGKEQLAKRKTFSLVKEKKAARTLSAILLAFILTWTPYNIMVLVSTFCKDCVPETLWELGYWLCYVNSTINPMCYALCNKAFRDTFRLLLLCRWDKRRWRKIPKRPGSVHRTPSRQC
Procedure, shortened: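 Compounds were tested at 15 concentrations in three independent runs. Dye-loaded CHRM1-CHO cells were exposed 5 min at room temperature before stimulation by acetylcholine added at 50nM. Intracellular calcium was read kinetically on FDSS for 3 min.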

[13] = biological target: Muscarinic acetylcholine receptor M1 (Homo sapiens) (UniProt P11229); experiment: Cholinergic receptor muscarinic 1 (CHRM1) small molecule agonists, cell-based qHTS assay (AID 1963589); also: nearly all actives have a fitted effect of over 35% in size
Procedure, shortened: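 Cells were plated and incubated 18 h at 37 C/5% CO2, loaded with calcium dye for 1 h at 37 C, then treated with compounds in DMSO. Fluorescence was recorded kinetically at 1 sec intervals.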

[14] = cAMP Responsive Elements (CRE) small molecule antagonists, cell-based qHTS assay (AID 1963591; active = well fitted inhibition curve with a large enough effect in the signal ratio in the repeat runs, not every such curve was filed as active; the % refers to the signal ratio)
Procedure, shortened: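 Cells (CRE-bla HEK 293T, DMEM with 10% dialyzed FBS and 25 mM HEPES) are seeded and incubated 18 h. Compounds are added with NKH477 agonist at 0.25 uM final for 3 h, then FRET substrate for 2 h.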

[15] = biological target: Beta-2 adrenergic receptor (Homo sapiens) (UniProt P07550); experiment: Adrenergic beta2 receptor (ADRB2) small molecule antagonists, cell-based qHTS assay (AID 1963592); also: series mostly up to about 92 µM; nearly all actives have a fitted effect of over 50% in size
Beta-2 adrenergic receptor (Homo sapiens), sequence (P07550 whole entry, looked up): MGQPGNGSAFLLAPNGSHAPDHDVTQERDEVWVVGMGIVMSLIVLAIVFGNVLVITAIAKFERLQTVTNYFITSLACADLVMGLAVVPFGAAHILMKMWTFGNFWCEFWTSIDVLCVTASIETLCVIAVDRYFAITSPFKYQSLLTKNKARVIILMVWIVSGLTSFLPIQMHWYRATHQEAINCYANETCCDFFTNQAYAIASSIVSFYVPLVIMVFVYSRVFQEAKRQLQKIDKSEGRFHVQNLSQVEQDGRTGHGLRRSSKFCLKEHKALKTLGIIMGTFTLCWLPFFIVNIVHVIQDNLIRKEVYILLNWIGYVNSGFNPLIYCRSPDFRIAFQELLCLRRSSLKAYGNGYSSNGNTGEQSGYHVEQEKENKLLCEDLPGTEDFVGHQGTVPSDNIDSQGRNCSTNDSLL
Procedure, shortened: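 Assay format: CHO-ADRB2 cells, 18-20hr seeding at 37C/5% CO2, then compound plus 1nM isoproterenol agonist mix for 0.5hr RT. Homogeneous time-resolved fluorescence cAMP detection after 1hr, expressed as 665/615 nm ratio.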

[16] = biological target: D(2) dopamine receptor (Homo sapiens) (UniProt P14416); experiment: Dopamine D2 receptor (DRD2) small molecule agonists, cell-based qHTS assay (AID 1963594); also: nearly all actives have a fitted effect of over 35% in size
D(2) dopamine receptor (Homo sapiens), sequence (P14416 whole entry, looked up): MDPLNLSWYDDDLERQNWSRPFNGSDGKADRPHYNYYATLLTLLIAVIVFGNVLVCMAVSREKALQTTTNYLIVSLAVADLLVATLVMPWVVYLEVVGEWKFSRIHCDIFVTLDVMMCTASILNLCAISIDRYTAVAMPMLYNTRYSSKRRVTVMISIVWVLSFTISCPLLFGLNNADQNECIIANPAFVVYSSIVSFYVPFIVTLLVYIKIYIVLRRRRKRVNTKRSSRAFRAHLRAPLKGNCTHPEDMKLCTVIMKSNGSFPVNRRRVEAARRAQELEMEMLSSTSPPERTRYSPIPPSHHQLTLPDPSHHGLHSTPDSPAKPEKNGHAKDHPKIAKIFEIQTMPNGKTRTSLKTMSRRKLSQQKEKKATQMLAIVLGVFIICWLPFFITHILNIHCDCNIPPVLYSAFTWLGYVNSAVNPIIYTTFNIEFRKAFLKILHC
Procedure, shortened: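 HEK293 cells stably expressing DRD2 were cultured 24 h at 37 C, then given Ro20-1724 (0.1 mM final) and compounds for 10 min at room temperature. NKH477 (200nM) was then added for 30 min. cAMP was read by HTRF.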

[17] = biological target: D(2) dopamine receptor (Homo sapiens) (UniProt P14416); experiment: Dopamine D2 receptor (DRD2) small molecule antagonists, cell-based qHTS assay (AID 1963595; active = well fitted inhibition curve with a large enough effect in the signal ratio in the repeat runs, with a control signal flat; the % refers to the signal ratio)
Procedure, shortened: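 DRD2-HEK293; 0.1 mM Ro20-1724; cpd 10 min RT; NKH477 200 nM + quinpirole 12 nM, 30 min RT; HTRF cAMP (cAMP-d2/anti-cAMP cryptate), 665/620 nm ratio after 1 h.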

[18] = p53 small molecule agonists, cell-based qHTS assay (AID 1963582; active = well fitted activation curve with a large enough effect in the signal ratio in the repeat runs, not every such curve was filed as active; the % refers to the signal ratio)
Procedure, shortened: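 Cells carrying a p53-responsive bla reporter are treated with test compounds for 16 h at 37 C; beta-lactamase activity is then detected with LiveBLAzer B/G FRET substrate after 2 h at room temperature.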

[19] = cAMP Responsive Elements (CRE) small molecule agonists, cell-based qHTS assay (AID 1963590)
Procedure, shortened: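 Cells carrying a CRE-driven beta-lactamase reporter (HEK 293T) are seeded, incubated overnight (18 h), and treated with test compounds for 3 h at 37 C; reporter activity is then detected with a FRET substrate after 2 h at room temperature.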

[20] = biological target: Beta-2 adrenergic receptor (Homo sapiens) (UniProt P07550); experiment: Adrenergic beta2 receptor (ADRB2) small molecule agonists, cell-based qHTS assay (AID 1963593);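 also: CHO cells stably overexpressing human ADRB2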
Procedure, shortened: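 CHO cells stably over-expressing ADRB2 were plated overnight at 37C, then dosed with compounds plus a stimulation mix containing 100uM IBMX and 25uM Ro-20-1724 for 0.5hr at room temperature. cAMP was measured by HTRF competition, 1hr.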
% is scaled to controls: 0 for no effect and ±100 for the full control effect.

O=C(Nc1ccc(Oc2ccc(Cl)cc2)c(Cl)c1)c1cc(I)cc(I)c1O
inactive: Potency [2] | Potency [3] | Potency [4] | Potency [5] | Potency [6] | Potency [7] | Potency [8] | Potency [10] | Potency [11] | Potency [12] | Potency [13] | Potency [14] | Potency [15] | Potency [16] | Potency [17]
active: Potency [1] 26.6 µM | Potency [9] 5 µM

CC1(C)CCC[C@]2(C)[C@H]3CC(=O)O[C@]3(C)CC[C@@H]12
inactive: Potency [1] | Potency [2] | Potency [3] | Potency [4] | Potency [5] | Potency [6] | Potency [7] | Potency [8] | Potency [9] | Potency [18] | Potency [10] | Potency [13] | Potency [15] | Potency [16]

O=C(Oc1ccccc1)Oc1ccccc1
inactive: Potency [1] | Potency [2] | Potency [3] | Potency [4] | Potency [5] | Potency [6] | Potency [7] | Potency [8] | Potency [9] | Potency [18] | Potency [11] | Potency [12] | Potency [13] | Potency [19] | Potency [16] | Potency [17]

CCCCNc1cc(C(=O)O)cc(S(N)(=O)=O)c1Oc1ccccc1
inactive: Potency [1] | Potency [2] | Potency [3] | Potency [4] | Potency [5] | Potency [6] | Potency [7] | Potency [8] | Potency [9] | Potency [18] | Potency [11] | Potency [13] | Potency [19] | Potency [14] | Potency [15] | Potency [16] | Potency [17]

CC(C)C(O)(c1ccc(OC(F)(F)F)cc1)c1cncnc1 (centres undefined)
inactive: Potency [1] | Potency [2] | Potency [3] | Potency [4] | Potency [5] | Potency [6] | Potency [7] | Potency [8] | Potency [18] | Potency [10] | Potency [11] | Potency [12] | Potency [19] | Potency [14] | Potency [15] | Potency [20] | Potency [16]

On1ccccc1=S
active: Potency [1] 0.27 µM | Potency [8] 0.718 µM | Potency [11] 21.7 µM
inactive: Potency [2] | Potency [3] | Potency [4] | Potency [5] | Potency [6] | Potency [7] | Potency [10] | Potency [12] | Potency [13] | Potency [19] | Potency [15] | Potency [16] | Potency [17]

CCCCCCOC(=O)c1ccccc1
inactive: Potency [1] | Potency [2] | Potency [3] | Potency [4] | Potency [5] | Potency [6] | Potency [7] | Potency [8] | Potency [10] | Potency [11] | Potency [12] | Potency [13] | Potency [19] | Potency [15] | Potency [16] | Potency [17]

C[C@@H](N)C(=O)O
inactive: Potency [1] | Potency [2] | Potency [3] | Potency [4] | Potency [5] | Potency [6] | Potency [7] | Potency [8] | Potency [18] | Potency [10] | Potency [12] | Potency [13] | Potency [19] | Potency [14] | Potency [15] | Potency [20] | Potency [16] | Potency [17]

Clc1cccc(Cl)n1
inactive: Potency [1] | Potency [2] | Potency [3] | Potency [4] | Potency [5] | Potency [6] | Potency [7] | Potency [8] | Potency [9] | Potency [11] | Potency [12] | Potency [13] | Potency [19] | Potency [14] | Potency [15] | Potency [20] | Potency [16] | Potency [17]

CC(C)c1ccccc1
inactive: Potency [1] | Potency [2] | Potency [3] | Potency [4] | Potency [5] | Potency [6] | Potency [7] | Potency [9] | Potency [18] | Potency [10] | Potency [11] | Potency [12] | Potency [13] | Potency [19] | Potency [15] | Potency [16] | Potency [17]

CC1=CC(=C(c2ccc(N)cc2)c2ccc(N)cc2)C=CC1=N
inactive: activity change, negative = cytotoxicity [1] -10.2% [at 8.39 µM] | activity change [2] -1.28% [at 5.22 µM, active compounds read high] | activation [3] 0.102% [at 6.97 µM] | activation [4] -0.23% [at 5.23 µM] | activation [5] -13.4% [at 5.99 µM] | activation [6] -2.26% [at 5.99 µM] | activity change, negative = cytotoxicity [7] -13.2% [at 5.99 µM] | activity change, negative = cytotoxicity [9] -0.979% [at 5.99 µM] | activation [18] -2.87% [at 5.99 µM] | activity, negative = inhibition [10] 14.5% [at 5.62 µM] | activation [11] 2.32% [at 7.02 µM] | activity, negative = inhibition [12] -8.08% [at 5.58 µM] | activation [13] -0.812% [at 6.97 µM] | activation [19] -0.0749% [at 8.39 µM] | activity change, negative = inhibition [14] -12.2% [at 8.39 µM] | activity change, negative = inhibition [15] -4.98% [at 8.39 µM] | activation [20] -33.8% [at 8.39 µM] | activation [16] -0.554% [at 8.39 µM] | activity change, negative = inhibition [17] 0.406% [at 8.38 µM]

CCCCCC(C)OC(=O)COc1ccc(Cl)c2cccnc12 (centres undefined)
inactive: Potency [1] | Potency [2] | Potency [3] | Potency [4] | Potency [5] | Potency [6] | Potency [7] | Potency [8] | Potency [18] | Potency [10] | Potency [12] | Potency [13] | Potency [14] | Potency [15] | Potency [20] | Potency [16] | Potency [17]

CCCCOc1ccc(N)cc1
inactive: Potency [1] | Potency [2] | Potency [3] | Potency [4] | Potency [5] | Potency [6] | Potency [7] | Potency [9] | Potency [18] | Potency [10] | Potency [11] | Potency [12] | Potency [13] | Potency [19] | Potency [14] | Potency [15] | Potency [20] | Potency [17]

C=CCOC(=O)CCC1CCCCC1
inactive: Potency [1] | Potency [2] | Potency [3] | Potency [4] | Potency [5] | Potency [6] | Potency [7] | Potency [8] | Potency [18] | Potency [10] | Potency [11] | Potency [12] | Potency [13] | Potency [19] | Potency [14] | Potency [15] | Potency [20] | Potency [16] | Potency [17]
